Publication PMC7862700, “An all-to-all approach to the identification of sequence-specific readers for epigenetic DNA modifications on cytosine”

Experiments:
Test in all cases: DAPPL (digital affinity profiling via proximity ligation, sequencing); 10 mM Tris-HCl pH 7.5, 50 mM NaCl, 1 mM DTT, 4% glycerol, room temperature, 30 min; GST-TFs on glutathione beads, 16-mer random dsDNA library, 0.1% formaldehyde crosslink after washing; high values mean tight binding
Details in all cases: protein: recombinant; tags: N-terminal GST; dsDNA, one strand shown
[1] = target: T1, FLI1 (Homo sapiens, UniProt Q01543 1-452)
T1 sequence: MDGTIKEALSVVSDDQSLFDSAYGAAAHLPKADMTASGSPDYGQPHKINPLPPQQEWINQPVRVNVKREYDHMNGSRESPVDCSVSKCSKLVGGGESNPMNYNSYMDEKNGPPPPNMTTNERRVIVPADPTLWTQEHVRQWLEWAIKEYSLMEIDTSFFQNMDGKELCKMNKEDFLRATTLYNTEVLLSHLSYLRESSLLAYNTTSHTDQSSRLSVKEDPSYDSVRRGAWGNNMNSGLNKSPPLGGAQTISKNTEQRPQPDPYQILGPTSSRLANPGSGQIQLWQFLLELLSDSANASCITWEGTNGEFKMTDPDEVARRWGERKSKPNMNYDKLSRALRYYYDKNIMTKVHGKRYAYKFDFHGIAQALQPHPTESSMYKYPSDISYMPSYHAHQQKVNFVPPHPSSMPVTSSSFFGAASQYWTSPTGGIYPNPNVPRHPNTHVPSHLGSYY
In short: (§1)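 Human transcription factors carrying a GST fusion were produced in yeast, bound to glutathione beads, tagged with DNA barcodes and pooled together with a tag-only sample. Each pool was held with 200 nmole of a random double-stranded 16-mer DNA library in Tris/NaCl/DTT/glycerol buffer for 30 min at room temperature, then washed, crosslinked in 0.1% formaldehyde, proximity-ligated with BsaI/T4 ligase (1 h, 37 °C), PCR-amplified and sequenced on an Illumina NextSeq500. Binding signal is the read frequency of each hexamer for a given factor divided by its frequency in the tag-only sample.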

[2] = target: T2, ELK1 (Homo sapiens, UniProt P19419 1-428)
T2 sequence: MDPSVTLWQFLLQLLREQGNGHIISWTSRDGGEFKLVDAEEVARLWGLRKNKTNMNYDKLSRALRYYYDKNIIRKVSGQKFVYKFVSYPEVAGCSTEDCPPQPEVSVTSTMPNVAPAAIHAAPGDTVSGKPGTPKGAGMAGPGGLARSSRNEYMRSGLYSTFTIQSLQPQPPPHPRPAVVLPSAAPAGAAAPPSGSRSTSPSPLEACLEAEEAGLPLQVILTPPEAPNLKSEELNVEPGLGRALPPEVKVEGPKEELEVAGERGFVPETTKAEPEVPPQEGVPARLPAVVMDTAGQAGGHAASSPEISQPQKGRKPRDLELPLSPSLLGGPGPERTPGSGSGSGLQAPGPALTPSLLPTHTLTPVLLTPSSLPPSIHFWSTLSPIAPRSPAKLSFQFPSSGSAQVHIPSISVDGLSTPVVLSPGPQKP
In short: as §1

[3] = target: T3, GABPA (Homo sapiens, UniProt Q06546 1-454)
T3 sequence: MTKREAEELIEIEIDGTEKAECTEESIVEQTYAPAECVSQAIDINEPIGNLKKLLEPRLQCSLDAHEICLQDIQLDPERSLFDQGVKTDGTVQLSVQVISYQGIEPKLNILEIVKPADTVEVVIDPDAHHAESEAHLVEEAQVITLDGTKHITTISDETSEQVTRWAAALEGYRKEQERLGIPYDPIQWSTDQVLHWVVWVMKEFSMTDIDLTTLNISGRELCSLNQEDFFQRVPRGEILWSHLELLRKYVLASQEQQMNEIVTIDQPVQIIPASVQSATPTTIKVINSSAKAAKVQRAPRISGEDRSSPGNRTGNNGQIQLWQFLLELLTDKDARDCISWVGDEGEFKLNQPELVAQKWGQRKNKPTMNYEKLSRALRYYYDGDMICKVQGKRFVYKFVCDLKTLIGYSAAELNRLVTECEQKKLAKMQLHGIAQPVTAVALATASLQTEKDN
In short: as §1

[4] = target: T4, ERG (Homo sapiens, UniProt P11308 1-479)
T4 sequence: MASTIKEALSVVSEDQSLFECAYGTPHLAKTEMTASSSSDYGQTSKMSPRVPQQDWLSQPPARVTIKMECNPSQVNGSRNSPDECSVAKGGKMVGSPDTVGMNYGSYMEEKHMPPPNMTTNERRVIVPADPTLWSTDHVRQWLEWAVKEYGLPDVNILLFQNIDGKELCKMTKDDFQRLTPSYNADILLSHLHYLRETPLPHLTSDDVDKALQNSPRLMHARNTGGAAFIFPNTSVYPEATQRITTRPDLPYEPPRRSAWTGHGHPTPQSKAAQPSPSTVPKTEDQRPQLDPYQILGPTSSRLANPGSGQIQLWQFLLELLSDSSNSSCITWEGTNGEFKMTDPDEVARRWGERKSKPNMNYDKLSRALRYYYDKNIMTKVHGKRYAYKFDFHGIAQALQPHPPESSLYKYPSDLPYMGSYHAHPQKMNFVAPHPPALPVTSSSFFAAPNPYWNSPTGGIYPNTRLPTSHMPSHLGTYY
In short: as §1

[5] = target: ELF1 (Homo sapiens, UniProt P32519 1-619)
In short: as §1

[6] = target: T5, EHF (Homo sapiens, UniProt Q9NZC4 1-300)
T5 sequence: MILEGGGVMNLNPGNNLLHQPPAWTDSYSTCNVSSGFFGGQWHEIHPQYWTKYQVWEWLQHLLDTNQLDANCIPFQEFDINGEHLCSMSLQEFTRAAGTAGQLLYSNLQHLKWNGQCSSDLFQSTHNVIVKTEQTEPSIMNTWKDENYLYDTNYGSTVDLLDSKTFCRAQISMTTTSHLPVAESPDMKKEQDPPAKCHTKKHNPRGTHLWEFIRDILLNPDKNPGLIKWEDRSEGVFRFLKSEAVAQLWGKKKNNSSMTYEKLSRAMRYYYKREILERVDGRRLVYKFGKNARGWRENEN
In short: as §1

[7] = target: SPI1 (Homo sapiens, UniProt P17947 1-270)
In short: as §1

[8] = target: SPIB (Homo sapiens, UniProt Q01892 1-262)
In short: as §1

[9] = target: T6, ELK3 (Homo sapiens, UniProt P41970 1-407)
T6 sequence: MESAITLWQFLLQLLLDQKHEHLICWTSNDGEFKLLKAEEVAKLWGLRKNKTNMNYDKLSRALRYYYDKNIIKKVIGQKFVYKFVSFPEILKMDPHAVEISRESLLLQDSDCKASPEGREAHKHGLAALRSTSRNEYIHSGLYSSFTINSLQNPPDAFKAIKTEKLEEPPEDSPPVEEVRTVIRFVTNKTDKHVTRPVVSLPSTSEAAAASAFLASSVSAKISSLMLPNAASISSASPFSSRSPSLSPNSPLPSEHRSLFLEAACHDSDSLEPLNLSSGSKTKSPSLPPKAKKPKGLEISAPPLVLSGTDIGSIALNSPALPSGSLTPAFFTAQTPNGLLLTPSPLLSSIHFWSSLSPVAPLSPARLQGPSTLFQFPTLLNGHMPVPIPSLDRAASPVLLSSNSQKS
In short: as §1

Sequence of SPIB (Q01892 whole entry): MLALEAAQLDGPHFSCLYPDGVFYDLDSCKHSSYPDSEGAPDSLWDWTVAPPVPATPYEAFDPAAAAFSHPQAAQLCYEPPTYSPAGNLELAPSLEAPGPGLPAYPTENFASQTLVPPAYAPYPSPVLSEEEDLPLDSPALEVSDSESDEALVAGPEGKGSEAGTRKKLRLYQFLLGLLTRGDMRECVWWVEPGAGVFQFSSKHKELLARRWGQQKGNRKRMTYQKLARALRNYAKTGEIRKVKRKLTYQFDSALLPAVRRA
Sequence of ELF1 (P32519 whole entry): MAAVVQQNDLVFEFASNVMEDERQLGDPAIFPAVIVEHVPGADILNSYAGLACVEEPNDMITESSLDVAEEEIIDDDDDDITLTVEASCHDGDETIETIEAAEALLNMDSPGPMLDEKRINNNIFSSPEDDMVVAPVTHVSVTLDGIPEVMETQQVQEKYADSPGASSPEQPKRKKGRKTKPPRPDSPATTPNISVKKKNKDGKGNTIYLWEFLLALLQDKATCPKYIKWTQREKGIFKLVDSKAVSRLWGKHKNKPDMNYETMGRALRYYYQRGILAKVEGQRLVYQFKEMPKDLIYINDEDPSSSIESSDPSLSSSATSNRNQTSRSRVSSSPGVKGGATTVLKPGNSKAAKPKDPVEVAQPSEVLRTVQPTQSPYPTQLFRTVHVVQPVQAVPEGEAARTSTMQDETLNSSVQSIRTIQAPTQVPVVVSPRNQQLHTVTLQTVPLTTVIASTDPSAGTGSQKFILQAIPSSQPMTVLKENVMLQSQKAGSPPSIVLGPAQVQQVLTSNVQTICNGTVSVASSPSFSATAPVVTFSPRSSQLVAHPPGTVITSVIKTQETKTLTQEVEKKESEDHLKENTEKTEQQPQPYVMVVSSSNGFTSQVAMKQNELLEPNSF

In the case of TAACAC, the binding signal [1] is reported as 1.26 fold enrichment (6-mer frequency, TF over GST control), the binding signal [2] is reported as 1.2 fold enrichment (6-mer frequency, TF over GST control) and the binding signal [3] is reported as 1.24 fold enrichment (6-mer frequency, TF over GST control). For the same sequence, the binding signal [4] was 1.19 fold enrichment (6-mer frequency, TF over GST control), the binding signal [5] was 1.23 fold enrichment (6-mer frequency, TF over GST control) and the binding signal [6] was 1.21 fold enrichment (6-mer frequency, TF over GST control). For the same sequence, the binding signal [7] was 1.18 fold enrichment (6-mer frequency, TF over GST control), the binding signal [8] was 1.25 fold enrichment (6-mer frequency, TF over GST control) and the binding signal [9] was 1.15 fold enrichment (6-mer frequency, TF over GST control).
